Screens deposited in PubChem by several laboratories.
PAFAH2 FP inh – PAFAH2 enzyme inhibitors, primary screen, biochemical, fluorescence polarization, human. Platelet-activating factor acetylhydrolase 2, cytoplasmic (Homo sapiens), Q99487. inhibition, % at 3.39 µM. 0.99% of 340,000 active. recombinant PAFAH2, FP-rhodamine activity probe;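 active = inhibition above the mean over all tested compounds plus 3 SD, cut at about 30% in these data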;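 also: inhibitors block probe labeling of enzyme so polarization drops; 0% = enzyme with DMSO and 100% = wells lacking PAFAH2 protein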
DAGLB inh – DAGLB lipase inhibitors, primary screen, biochemical, fluorescence, HTS | HEK293T DAGLB membrane lysate, EnzChek fluorogenic substrate | inhibition, % at 5.17 µM | 0.059% of 340,000 active | AID 504411, 2011; in the data active = inhibition above about 34%;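 also: 0% = enzyme with vehicle and 100% = wells lacking enzyme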
PAFAH1B2 FP inh – PAFAH1B2 enzyme inhibitors, primary screen, biochemical, fluorescence polarization, human; Platelet-activating factor acetylhydrolase IB subunit alpha2 (Homo sapiens), P68402; recombinant PAFAH1B2, FP-rhodamine activity probe; inhibition, % at 3.39 µM; 1.2% of 340,000 active;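 active = inhibition above the mean of all tested compounds plus 3 SD, cut at about 24% in these data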;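 also: 0% = enzyme with DMSO and 100% = wells lacking PAFAH1B2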
ATG4B inh – ATG4B protease inhibitors, primary screen, biochemical, fluorescence, uHTS; 0.51% of 340,000 active; inhibition, % at 8.33 µM; AID 504462, 2011; Cysteine protease ATG4B (Homo sapiens), Q9Y4P1; ATG4B cleavage of LC3-PLA2, NBD-HPC fluorescence, 1 h; in the data active = inhibition above about 40%
Target sequence (Q9Y4P1 whole entry, looked up): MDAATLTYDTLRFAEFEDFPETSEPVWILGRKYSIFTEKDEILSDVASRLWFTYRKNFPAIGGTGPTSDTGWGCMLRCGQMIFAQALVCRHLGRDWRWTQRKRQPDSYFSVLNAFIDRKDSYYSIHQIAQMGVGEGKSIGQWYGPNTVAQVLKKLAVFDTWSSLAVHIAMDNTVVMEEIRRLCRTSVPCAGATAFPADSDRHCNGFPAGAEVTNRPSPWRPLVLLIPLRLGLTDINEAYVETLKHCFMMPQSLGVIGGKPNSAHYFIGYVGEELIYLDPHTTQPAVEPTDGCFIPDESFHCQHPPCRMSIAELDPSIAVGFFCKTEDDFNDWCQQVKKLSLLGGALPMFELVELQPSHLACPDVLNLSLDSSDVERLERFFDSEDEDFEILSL
PAFAH1B3 inh – PAFAH1B3 enzyme inhibitors, primary screen, biochemical, fluorescence polarization, human; Platelet-activating factor acetylhydrolase IB subunit alpha1 (Homo sapiens), Q15102; recombinant PAFAH1B3, FP-rhodamine probe; inhibition, % at 3.39 µM; 0.28% of 340,000 active;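 active = inhibition above the screen-wide average of all tested compounds plus 3 SD, cut at about 25% in these data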;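 also: 0% = enzyme with DMSO only and 100% = wells lacking PAFAH1B3 protein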
Target sequence (Q15102 whole entry, looked up): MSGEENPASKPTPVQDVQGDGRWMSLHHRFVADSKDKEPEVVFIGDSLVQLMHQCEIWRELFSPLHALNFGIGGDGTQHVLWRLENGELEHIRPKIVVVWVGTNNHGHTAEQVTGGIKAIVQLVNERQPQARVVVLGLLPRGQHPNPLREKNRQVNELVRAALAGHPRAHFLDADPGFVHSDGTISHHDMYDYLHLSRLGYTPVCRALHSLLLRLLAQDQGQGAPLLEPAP
pPAFAH FP inh – pPAFAH enzyme inhibitors, primary screen, biochemical, fluorescence polarization, human. recombinant pPAFAH, FP-rhodamine probe fluorescence polarization. Platelet-activating factor acetylhydrolase (Homo sapiens), Q13093. 1.5% of 330,000 active. inhibition, % at 3.39 µM. AID 463082, 2010;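 active = inhibition above the mean inhibition across the screen plus 3 SD, cut at about 25% in these data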;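 also: inhibitors block binding of the rhodamine activity-based probe so polarization drops; 0% = enzyme with DMSO and 100% = wells lacking pPAFAH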
The depositor's hits bear a star; . = not tested or not shown. In the library only some 3% were active in any assay of this set; here they are far more common.

SMILES | PAFAH2 FP inh | DAGLB inh | PAFAH1B2 FP inh | ATG4B inh | PAFAH1B3 inh | pPAFAH FP inh
CCOC(=O)c1ccc(N(CC(=O)NC2CCCCC2)C(=O)CNC(=O)c2ccco2)cc1 | -5 | -1 | 3 | 2 | 6 | 7
c1ccc(-c2nnc(-c3ccco3)o2)cc1 | -3 | -2 | 0 | 2 | 0 | -1
CCOc1ccc(NC(=O)CN(C)C(=O)c2n[nH]c(=O)c3ccccc23)cc1OCC | 0 | 4 | 2 | 12 | 7 | .
C/C(=N\NC(=O)c1cccc(N/N=C(\C)c2ccco2)c1)c1ccco1 | -4 | 5 | -8 | 4 | 0 | .
CSC[C@@H]1NC(=S)N(c2ccc(C)cc2)C1=O | 15 | 0 | 27* | -1 | 49* | 14
O=C(NC1CCN(S(=O)(=O)c2ccc(Cl)c(F)c2)CC1)c1cccnc1 | -5 | 1 | 4 | -14 | 5 | 2
CSCc1c(C(=O)OCC(=O)c2ccc[nH]2)oc2ccccc12 | 13 | -1 | -3 | 46* | 0 | .
CCOc1ccccc1C(=O)NCC(=O)NCC(c1ccco1)N1CCCCC1 (stereo not drawn) | 9 | 0 | 0 | -3 | -6 | -5
CN(Cc1ccc(F)cc1)C(=O)c1cccc(S(=O)(=O)NCc2ccccc2)c1 | -4 | -1 | 25* | -3 | 5 | 7
O=C(CSc1nc2ccccc2c(=O)n1CCCO)Nc1ccc2c(c1)OCCO2 | -6 | 1 | 4 | -7 | 11 | .
O=C(O)c1cccc(-c2nnn(Cc3ccccc3)n2)c1 | -7 | 0 | 4 | -4 | 6 | 2
CCN1C=C(C(=O)OC)C(c2cccc(OC)c2OC)C(C(=O)OC)=C1 | 2 | 0 | 1 | -4 | 5 | 0
CCn1c(CSc2n[nH]c(N)n2)nc2cc(C(=O)O)ccc21 | 52* | -1 | 38* | -4 | 36* | 25*
Cc1ccc(S(=O)(=O)Nc2ccc3oc(=O)sc3c2)c(C)c1 | 8 | 5 | 28* | -17 | -1 | 16
CCOc1ccc(NS(=O)(=O)c2ccc(C(=O)NCCN3CCOCC3)cc2)cc1 | -1 | 2 | -2 | -3 | 4 | 32*
COCCNC(=O)CCc1ccc(S(=O)(=O)Nc2ccc(C)cc2)cc1 | 1 | 2 | 12 | -12 | -4 | 25*
O=C(O)CN1C(=O)C(=O)N(Cc2ccccc2F)C1=O | -6 | 2 | 1 | 0 | 9 | 3
CC(=O)OC[C@]12CC[C@H]3[C@@](C)(CC[C@H]4C(C)(C)CCC[C@]34C)[C@@H]1C[C@@H](C1=CC(=O)O[C@@H]1OC(C)=O)O2 | . | . | . | . | . | 7
O=C(N[C@@H](Cc1ccccc1)C(=O)N1CCN(S(=O)(=O)c2ccc(F)cc2)CC1)c1ccco1 | 3 | -1 | 24* | -5 | 12 | .
CSc1ncccc1C(=O)OCC(=O)NC1CC1 | 5 | 3 | 6 | 1 | 10 | .
O=C(C[C@H]1C/C=C/CC[C@H](Cc2ccc(F)cc2)C(=O)O[C@H](c2ccccc2)CNC1=O)NCCO | 9 | 0 | 30* | . | 9 | 13
CCC(c1ccccc1)c1nc(-c2ccccn2)no1 (stereo not drawn) | 2 | -2 | 27* | -7 | 10 | -1
O=C(N[C@H]1C/C=C\C[C@H](CC(=O)N(CCO)Cc2ccccc2)C(=O)N[C@H](Cc2c[nH]c3ccccc23)COC1=O)OCC1c2ccccc2-c2ccccc21 | 10 | 3 | -1 | -6 | 13 | 33*
O/N=C1/C2C3C(Br)C4C5CC(C1C53)C24 (stereo not drawn) | 5 | 0 | 29* | -1 | 10 | 3
Cc1ccc(NC(=O)CN(C)S(=O)(=O)c2ccc3[nH]c(=O)oc3c2)c(C)c1 | 2 | 2 | 8 | 3 | -1 | 5
SMILES | PAFAH2 FP inh | DAGLB inh | PAFAH1B2 FP inh | ATG4B inh | PAFAH1B3 inh | pPAFAH FP inh
Cc1cccc(S(=O)(=O)Nc2ccc(-c3nc4ccc(C)cc4s3)cc2)c1 | -29 | -3 | -3 | 31 | 19 | 33*
CC(Sc1nnc(-c2cccnc2)n1-c1ccccc1F)C(=O)N1CCCc2ccccc21 (stereo not drawn) | . | . | . | . | . | 3
CS(=O)(=O)Nc1cccc(-c2cn3c(n2)SCC3)c1 | -2 | -2 | -2 | 4 | 7 | 5
Cc1nn(C(=O)c2ccco2)c(C)c1Sc1ccccc1 | 52* | -5 | 3 | -1 | 11 | 4
CC12CC3(C)CC(C)(C1)CC(C(=O)NC1=NCCS1)(C2)C3 | -10 | -3 | 2 | 5 | 1 | -2
CN1Cc2c(N3CCOCC3)nc3sc(C(=O)c4ccc(Br)cc4)c(N)c3c2CC1(C)C | . | . | . | 2 | . | 30*
COc1ccc(C(CC(=O)Nc2cc(C)ccn2)N2Cc3ccccc3C2=O)cc1 (stereo not drawn) | 8 | 4 | 4 | -8 | 4 | 6
CC(=O)N1CCC(=NNC(=O)c2cccs2)CC1 | 4 | -1 | -4 | 6 | 4 | 3
O=C(O)c1ccc2c(c1)C(=O)N(c1cccc(S(=O)(=O)Nc3cccc(C(F)(F)F)c3)c1)C2=O | -2 | 2 | 1 | -7 | 0 | 4
O=C1N[C@@H](Cc2ccccc2)COC(=O)[C@@H](Cc2ccc(F)cc2)CC/C=C/C[C@@H]1CC(=O)N(CCO)Cc1ccccc1 | 15 | -6 | 26* | 5 | 4 | 9
CCOC(=O)C1=C(COC(=O)c2ccc([N+](=O)[O-])s2)NC(=O)NC1C (stereo not drawn) | 36* | -2 | 11 | -9 | 52* | 4
CC(C)Oc1cccc(C(=O)C2CCCN(Cc3ccc4nonc4c3)C2)c1 (stereo not drawn) | 0 | -10 | -2 | 3 | -4 | 32*
CCOc1ccc(NS(=O)(=O)c2ccc(-c3cnc(C4CC4)o3)cc2)cc1 | 0 | 0 | 8 | -19 | 3 | 31*
Cc1ccc(Cl)cc1NS(=O)(=O)Cc1ccccc1 | 6 | -3 | 3 | 2 | 1 | 30*
O=C(Nc1ccccc1)c1cccc(C(=O)Nc2ccccc2)n1 | -5 | 0 | 1 | -4 | 16 | -2
